VP16 counter = inhibits Gal4-VP16 luciferase reporter, ROR gamma counter-screen; Potency, µM (top dose mostly 53.6 µM), inactives show top-dose activity, negative = inhibition, hits mostly inhibitors; Drosophila S2 Gal4-VP16 UAS-luciferase, luminescence, 20 h; actives 3.5% (n = 310,000); AID 2546;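 further: Gal4-VP16 expression switched on by copper sulfate through the metallothionein promoter; nearly all actives have a fitted effect of over 50% in size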
RORgamma inh = blocks mouse ROR gamma transcriptional activity. AID 2551. Potency, µM (doses to about 53.6 µM), without a hit: at the highest dose activity change, negative = inhibition, actives largely listed as inhibitors. actives 5.4% (n = 310,000). Drosophila S2 Gal4-RORgamma UAS-luciferase reporter, 20 h; further: nearly all actives have a fitted effect of over 60% in size
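A Gal4/UAS one-hybrid system in insect cells: metallothionein-promoter Gal4–ROR gamma fusion plus Photinus luciferase reporter. Copper sulfate 700 uM final, 20 hr ambient incubation, luminescent detection after 10 min with reagent.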
TDP1 cell CPT = growth inhibition of DT40 Tdp1-/-;hTDP1 cells with camptothecin (screen for TDP1 inhibitors); Potency, µM (series often up to 46.2 µM), inactives show at the highest dose activity change, negative = growth inhibition, actives largely listed as inhibitors; actives 12% (n = 420,000); chicken DT40 Tdp1-/-;hTDP1 cells + 20 nM CPT, ATP luminescence, 48 h; further: nearly all actives have a fitted effect of over 55% in size
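Chicken DT40 Tdp1-/- cells complemented with human TDP1, 400 cells/well, exposed to compounds plus 20 nM camptothecin for at least 48 h at 37 C; viability read as ATP content by CellTiter-Glo luminescence.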
TDP1 cell noCPT = qHTS for Inhibitors of human tyrosyl-DNA phosphodiesterase 1 (TDP1): qHTS in cells in absence of CPT; DT40 Tdp1-/- hTDP1 cells, no CPT, ATP luminescence, 48 h; Potency, µM (doses to about 46.2 µM), for inactives: top-dose activity change, negative = growth inhibition, usual class: inhibitors; actives 15% (n = 420,000); further: nearly all actives have a fitted effect of over 55% in size
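Luminescent ATP content (CellTiter-Glo) served as the growth readout. Knockout chicken DT40 cells expressing human TDP1 were exposed to compounds without camptothecin for a minimum 48 hr at 37 °C.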
TDP1 block = TDP1 (human) enzyme inhibition; recombinant TDP1, AlphaScreen DNA substrate cleavage; Potency, µM (doses to about 130 µM), for inactives: top-dose activity change, negative = inhibition, actives largely listed as inhibitors; actives 0.28% (n = 350,000); AID 485290; further: nearly all actives have a fitted effect of over 40% in size
Target sequence (Q9NUW8 whole entry, looked up): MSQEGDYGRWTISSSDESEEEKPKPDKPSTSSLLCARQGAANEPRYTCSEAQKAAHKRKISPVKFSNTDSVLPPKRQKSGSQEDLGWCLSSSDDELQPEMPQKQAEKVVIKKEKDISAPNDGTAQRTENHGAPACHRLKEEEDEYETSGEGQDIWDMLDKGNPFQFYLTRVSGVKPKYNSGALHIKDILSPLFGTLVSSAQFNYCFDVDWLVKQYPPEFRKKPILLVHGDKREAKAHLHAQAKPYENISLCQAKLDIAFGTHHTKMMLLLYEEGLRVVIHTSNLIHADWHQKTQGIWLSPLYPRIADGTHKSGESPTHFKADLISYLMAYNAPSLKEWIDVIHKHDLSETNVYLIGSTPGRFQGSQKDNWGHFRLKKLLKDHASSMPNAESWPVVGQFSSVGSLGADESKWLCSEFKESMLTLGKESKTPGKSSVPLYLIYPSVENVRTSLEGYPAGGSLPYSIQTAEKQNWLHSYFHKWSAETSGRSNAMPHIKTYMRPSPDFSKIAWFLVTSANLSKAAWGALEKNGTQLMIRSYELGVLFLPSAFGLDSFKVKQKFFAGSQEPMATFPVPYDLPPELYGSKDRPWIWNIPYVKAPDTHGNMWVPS
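Enzyme-compound mixtures sat 15 min at room temperature, followed by a 5 min reaction with 15 nM final substrate and 10 min with AlphaScreen beads. Recombinant human Tdp1 was used at 1 nM final.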
* hit, by the source's call; u = inconclusive; x = no result given; [ ] = another dose, or the depositor's remark. Shown are actives, neighbours in structure and some others; about 19% of the full set was active somewhere. The call rests on the fitted dose curve; in most records, active means well fitted curve in the direction sought with a large enough effect; inconclusive means small, poorly fitted or top-dose-only effect, or another doubt; inactive means no such curve, though single readings can be large; an effect the other way counts as inactive or inconclusive. On the % scale 0 is the no-effect control and ±100 the full control effect; potency means the concentration at half of the fitted maximal effect.

SMILES | VP16 counter | RORgamma inh | TDP1 cell CPT | TDP1 cell noCPT | TDP1 block
COc1ccc(C(=O)CC(=O)C(=O)Nc2cc(OC)ccc2OC)cc1 | 0.4% | u | -1.7% | u | x
COc1cccc2c(=O)cc(C)n(CC(=O)Nc3ccccc3C)c12 | u | -28.2% | u | 14.6µM* | 3.8%
CC(C)(C)OC(=O)NCCCCCNC(=O)c1nc[nH]c1C(=O)N1CCN(C(=O)OC(C)(C)C)CC1 | x | x | u | 16.4µM* | -2.0%
Cc1cc2c(cc1C)-n1nnnc1C(N(C)CCc1ccccc1)C(=O)N2 (stereo not drawn) | x | x | 23.1µM* | 14.6µM* | x
Cc1c(N=NC2=C(O)CC(C)(C)CC2=O)cc2c(c1[N+](=O)[O-])C(C)(C)CC2(C)C | 2.2% | -1.5% | u | u | x
Cc1cc(C)cc(NC(=O)Nc2ccc(N3CCCCC3)cc2)c1 | -6.4% | -29.8% | u | u | 7.7%
COc1ccc(C(O)P(=O)(OCC(C)C)OCC(C)C)c(OC)c1 (stereo not drawn) | -3.3% | -8.2% | 0.0% | -2.7% | 1.2%
CSCC[C@H](NC(=O)c1cc2c([nH]c3ccccc32)c(-c2ccccc2)n1)C(=O)O | 3.3% | 6.8% | 2.2% | 1.9% | x
CN(CCOc1ccccc1)C(=O)c1ccc(OC2CCN(C(=O)C3CC3)CC2)cc1 | 2.4% | 36.9% | u | 18.4µM* | 4.8%
O=C(Nc1cc(Oc2ccc(Cl)cc2)cc([N+](=O)[O-])c1)c1ccco1 | 7.94µM* | u | u | 16.4µM* | 4.7%
Cc1ccccc1NC(=O)COC(=O)c1ccc(S(C)(=O)=O)c([N+](=O)[O-])c1 | u | 14.1µM* | 2.51µM* | 3.98µM* | -0.2%
CCOc1ccc(NC(=O)c2c(NC(=O)CNCCN3CCOCC3)sc3c2CCC3)cc1 | 0.1µM* | 0.562µM* | u | 14.6µM* | 8.9%
Cc1ccc(NC(=O)COC(=O)c2ccnn2C)cc1 | 16.0% | 4.7% | -17.1% | -12.6% | 3.6%
CN(C(=O)COC(=O)c1cccc(S(=O)(=O)N2CCCCCC2)c1)c1ccccc1 | x | x | 0.8% | -29.1% | x
CN1CCN([C@H]2CS(=O)(=O)N[C@@H]2COCc2ccccc2)CC1 | x | x | u | 4.3% | x
CCC(C)[C@H]1COCCS(=O)(=O)N1Cc1ccccc1F (stereo partly drawn) | -1.1% | 0.7% | u | u | x
COc1ccc(CCC(=O)Nc2cnc3ccccc3c2)cc1 | -11.3% | -2.2% | -0.3% | 3.8% | x
O=C(CN1CCN(S(=O)(=O)c2ccc(Br)cc2)CC1)Nc1ccc2c(c1)OCCO2 | 24.0% | 25.0% | -5.0% | -7.5% | 10.9%
Cc1cc(=O)oc2c(C)c(OCC(=O)N3CCN(C(=O)C4COc5ccccc5O4)CC3)ccc12 (stereo not drawn) | -5.2% | 22.8% | u | 16.4µM* | 4.5%
COc1ccccc1N1CCN(C(c2ccccc2)c2nnnn2CCc2ccccc2)CC1 (stereo not drawn) | -7.1% | u | 18.4µM* | 18.4µM* | 7.3%
CC(C)n1c(Oc2ccc(F)cc2)nc2c1c(=O)n(C)c(=O)n2C | 1.3% | -3.4% | 3.3% | -16.5% | -1.2%
COc1cccc(CNC(=O)C2CCN(C(=O)N3CC(C)Oc4ccccc43)CC2)c1 (stereo not drawn) | 5.2% | 12.6% | u | u | x
Cc1ccc(S(=O)(=O)c2nc(C)oc2NCc2ccccc2)cc1 | 3.2% | 13.8% | x | x | 6.2%
CCOC(=O)C1CCCCN1C(=O)CCc1c(C)nc2cc(-c3ccccc3)nn2c1C (stereo not drawn) | -4.2% | u | 3.66µM* | 4.11µM* | 2.9%
O=C1CCCN1CCC1CCN(C2CC(=O)N(c3ccc(F)cc3)C2=O)CC1 (stereo not drawn) | u | u | 18.4µM* | 20.6µM* | 3.1%
SMILES | VP16 counter | RORgamma inh | TDP1 cell CPT | TDP1 cell noCPT | TDP1 block
COc1ccc(NC(=O)c2cc(S(=O)(=O)N3CCOCC3)ccc2OC)cc1 | x | x | 0.8% | -3.6% | 0.0%
CC(=O)OCc1c(-c2ccccc2)c2cc([N+](=O)[O-])ccc2n1C | -0.6% | -11.1% | 3.66µM* | 1.84µM* | x
CCCOc1c(Br)cc(C(=O)NCC)cc1OC | 2.6% | 21.7% | -1.6% | -5.3% | 0.0%
CCc1ccccc1NC(=O)CCCn1c(=O)c2cccn2c2ccccc21 | x | x | u | 16.4µM* | 10.4%
O=C(Nc1cccnc1)C1CCCN(c2ncnc3c2nc2n3CCCCC2)C1 (stereo not drawn) | 13.8% | 31.3% | -29.7% | u | 6.7%
COc1ccc(-c2nc3scc(CCNS(=O)(=O)c4c(C)noc4C)n3n2)cc1OC | x | x | -21.2% | u | 5.2%
CCCCC1S/C(=N/N=C/c2ccc(OC)cc2)N(Cc2ccc(OC)cc2)C1=O (stereo not drawn) | -4.1% | 2.5% | -16.0% | -20.0% | 0.0%
O=C(CS(=O)c1ccccc1[N+](=O)[O-])Oc1ccc(Br)cc1 (stereo not drawn) | -18.5% | 2.5% | -19.3% | -16.7% | x
CC1CN(C(=S)Nc2ccc(SC(F)F)cc2)CC(C)O1 (stereo not drawn) | -8.4% | 11.2µM* | -14.6% | -13.8% | 9.3%
CCOC(=O)c1nc(N)c(C(=O)OCC)[nH]1 | 16.5% | 5.4% | u | 29.1µM* | -1.1%
CCc1nnc(NC(=O)c2ccc(S(=O)(=O)N(CCOC)CCOC)cc2)s1 | 15.9% | 0.6% | -5.1% | -5.1% | 2.9%
CC(C#CCN1CCCCC1)OCCOCc1ccccc1 (stereo not drawn) | -4.4% | -1.7% | -29.9% | u | 1.5%
Cc1ccc(-c2nc(C(=O)Nc3cccc(C#N)c3)c3n2CCCCC3)cc1 | x | x | x | x | 3.9%
Cc1cc(O)cc(C)c1NS(=O)(=O)c1ccc2ccccc2c1 | -2.6% | 1.3% | u | 25.9µM* | x
CCN(CC)S(=O)(=O)c1ccc(C(=O)NCc2ccc3[nH]c4c(c3c2)CCCC4)cc1 | 2.7% | 24.2% | -5.0% | u | 6.6%
CCOC(=O)c1c(C)nc2c(c1-c1ccc(OC)c(OC)c1)C(=O)c1ccccc1-2 | -3.4% | -25.0% | 23.1µM* | u | -2.0%
Cc1ccc(S(=O)(=O)NCCC(=O)NCCc2ccc(S(N)(=O)=O)cc2)cc1C | x | x | 3.26µM* | -23.2% | -2.3%
O=C(C(c1ccccc1)c1ccccc1)N1CCC(c2nc(-c3ccccc3Cl)no2)CC1 | x | x | 23.1µM* | u | x
CCOc1ccc(C2(C)CC(=O)N(C)C2=O)cc1 (stereo not drawn) | -1.5% | -1.4% | 17.1% | 5.3% | 3.2%
c1ccc(-c2ccc3c(c2)c2c4n3CCN=C4CCC2)cc1 | u | 11.2µM* | 23.1µM* | u | 9.9%
Cc1cc(=O)n2[nH]c(-c3ccccc3)cc2n1 | 5.3% | -7.0% | -24.9% | -11.7% | 1.0%
CC1=C(C(=O)Nc2cccc(C(=O)N3CCN(c4cccc(C(F)(F)F)c4)CC3)c2)SCCO1 | u | 37.1% | 14.6µM* | 25.9µM* | 8.5%
Cc1cccc(-c2ccc3ncnc(NCc4cccnc4)c3c2)c1 | x | x | x | x | 2.0%

Bioassay records from PubChem BioAssay.
